# Reference: publication PMC5540273 (PLoS ONE, 2017)
# Experiments:
# Details in all cases: concentration: 1 μM, replicates: in singlicate; n = 1
# AKT3 = test system: AKT3
# ALK = test system: ALK
# AMPK-alpha1 = test system: T1, AMPK-alpha1
# T1 construct: gene PRKAA1
# AMPK-alpha2 = test system: T2, AMPK-alpha2
# T2 construct: gene PRKAA2
# ANKK1 = test system: ANKK1
# ARK5 = test system: T3, ARK5
# T3 construct: gene NUAK1
# ASK1 = test system: T4, ASK1
# T4 construct: gene MAP3K5
# ASK2 = test system: T5, ASK2
# T5 construct: gene MAP3K6
# AURKA = test system: AURKA
# AURKB = test system: AURKB
# 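Note: KINOMEscan kinase panel screen.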
SMILES,%Inh (AKT3) [%],%Inh (ALK) [%],%Inh (AMPK-alpha1) [%],%Inh (AMPK-alpha2) [%],%Inh (ANKK1) [%],%Inh (ARK5) [%],%Inh (ASK1) [%],%Inh (ASK2) [%],%Inh (AURKA) [%],%Inh (AURKB) [%]
CC(C)N1CCC(n2cnc(-c3ccc(F)cc3)c2-c2ccnc(N)n2)CC1 [SB-223132],0,12,0,11,0,0,1,0,0,0
CS(=O)(=O)CCNCc1ccc(-c2ccc3ncnc(Nc4ccc(OCc5ccccc5)c(Cl)c4)c3c2)o1.Cl [GW574783],27,18,9,24,0,18,0,0,0,4
Nc1nc(-c2ccc3c(N)n[nH]c3c2)cc(N2CCC[C@@H](C(=O)Nc3ccccc3)C2)n1.O=C(O)C(F)(F)F.O=C(O)C(F)(F)F [GSK2288359],0,5,9,26,12,0,1,0,,0
COc1ccc(NC(=O)c2ccc(-c3cc(-c4nnc(C)o4)ccc3C)cc2)cc1 [GW595885],0,36,0,14,0,0,10,15,0,26
